From PubChem
TrxR1 inh-1 = qHTS Assay for Inhibitors of Mammalian Selenoprotein Thioredoxin Reductase 1 (TrxR1): qHTS. AID 588453, 2011. 390,000 compounds, 1% hits. recombinant rTrxR1, NADPH fluorescence consumption, selenite substrate. Potency, µM (doses to about 114 µM), hits mostly inhibitors. Thioredoxin reductase 1, cytoplasmic (Rattus norvegicus), O89049; further: nearly all actives have a fitted effect of over 65% in size
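Rat TrxR1 (90 nM in the dispensed reagent) was pre-reduced with 400 uM NADPH for 5 min at room temperature, then incubated with compound for 15 min. After 400 uM selenite was added, NADPH fluorescence (Ex 340/Em 450 nm) was followed for 8 min.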
PINK1 expr mod = A Quantitative High throughput Screen to Identify Chemical Modulators of PINK1 Expression; AID 624263, 2012; 410,000 compounds, 0.2% hits; PINK1 immunofluorescence, high-content cytometry, 24 h; Potency, µM (series often up to 76.6 µM), actives largely listed as activators; active means well fitted activation curve with a large enough effect; inconclusive means small, poorly fitted or top-dose-only effect; cell line not stated here; further: nearly all actives have a fitted effect of over 65% in size
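Compound titrations (5 concentrations, 24 h) on a stable cell line; DMSO and CCCP controls. Endpoint: fixed-cell PINK1 immunofluorescence with mitochondrial, cell and nuclear markers, scanned by microplate cytometer.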
GALK inhibitor = qHTS Assay for Inhibitors of Human Galactokinase (GALK) | AID 1868, 2009 | Purified GALK, Kinase-Glo residual ATP luminescence | 270,000 compounds, 0.007% hits | Potency, µM (titrated, usually from 57.5 µM), hits mostly inhibitors
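Human GALK (5 nM) with 35 uM ATP and 100 uM galactose in 20 mM HEPES pH 8.0, 5 mM MgCl2, 60 mM NaCl, 1 mM DTT, 0.01% BSA. After 1 h at room temperature, leftover ATP was read by Kinase-Glo Plus luminescence.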
TrxR1 substrate = qHTS Assay for Substrates of Mammalian Selenoprotein Thioredoxin Reductase 1 (TrxR1): qHTS; Thioredoxin reductase 1, cytoplasmic (Rattus norvegicus), O89049; purified TrxR1 substrate turnover, NADPH consumption readout; Potency, µM (doses to about 114 µM); 390,000 compounds, 0.01% hits; further: nearly all actives have a fitted effect of over 50% in size
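Rat TrxR1, dispensed at 90 nM, was prereduced with 400 uM NADPH (final) for 5 min at ~22 deg C, then incubated with compound 15 min before 400 uM selenite. A first-read NADPH fluorescence drop versus no-compound background flagged substrates.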
miR-21 reporter = qHTS Assay for Modulators of miRNAs and/orActivators of miR-21; HeLa miR-21 FLuc reporter, luciferase, 48 h; Potency, µM (doses to about 38.3 µM), actives largely listed as activators; 340,000 tested, under 10 active; AID 2288, 2010;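 further: miR-21 action dims this reporter so a rising signal means less miR-21 action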
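Using DMEM plus 10% FBS, HeLa miR-21-FLuc cells are incubated with test compounds (final up to about 40uM) for 48 hours; firefly luciferase signal is then imaged following reagent-mediated lysis.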
TRb SRC2 Alpha = Protein Interaction Secondary Assay for Inhibitors of the Interaction of Thyroid Hormone Receptor and Steroid Receptor Coregulator 2, Alpha Screen. shares compounds with TrxR1 inh-1. AlphaScreen TRb LBD-SRC2 peptide binding, luminescence. Potency, µM. 30 compounds, 50% hits. AID 2444, 2010; calls by dose curve
HepG2 tox = Cell Viability Secondary Assay for Inhibitors of the Interaction of Thyroid Hormone Receptor and Steroid Receptor Coregulator 2; shares compounds with TrxR1 inh-1; HepG2 viability, ATP luminescence (CellTiter-Glo), 72 h; Potency, µM; 40 compounds, 50% hits; calls by dose curve
AR SRC2 FP = Androgen Receptor Selectivity Assay for Inhibitors of the Interaction of Thyroid Hormone Receptor and Steroid Receptor Coregulator 2. shares compounds with TrxR1 inh-1. AR-LBD Tx-SRC2-3 fluorescence polarization, 3 h. calls only. 25 tested, under 10 active. AID 2448, 2010; call rule not given here
Target sequence (P10275 whole entry, looked up, the tested form may be a part): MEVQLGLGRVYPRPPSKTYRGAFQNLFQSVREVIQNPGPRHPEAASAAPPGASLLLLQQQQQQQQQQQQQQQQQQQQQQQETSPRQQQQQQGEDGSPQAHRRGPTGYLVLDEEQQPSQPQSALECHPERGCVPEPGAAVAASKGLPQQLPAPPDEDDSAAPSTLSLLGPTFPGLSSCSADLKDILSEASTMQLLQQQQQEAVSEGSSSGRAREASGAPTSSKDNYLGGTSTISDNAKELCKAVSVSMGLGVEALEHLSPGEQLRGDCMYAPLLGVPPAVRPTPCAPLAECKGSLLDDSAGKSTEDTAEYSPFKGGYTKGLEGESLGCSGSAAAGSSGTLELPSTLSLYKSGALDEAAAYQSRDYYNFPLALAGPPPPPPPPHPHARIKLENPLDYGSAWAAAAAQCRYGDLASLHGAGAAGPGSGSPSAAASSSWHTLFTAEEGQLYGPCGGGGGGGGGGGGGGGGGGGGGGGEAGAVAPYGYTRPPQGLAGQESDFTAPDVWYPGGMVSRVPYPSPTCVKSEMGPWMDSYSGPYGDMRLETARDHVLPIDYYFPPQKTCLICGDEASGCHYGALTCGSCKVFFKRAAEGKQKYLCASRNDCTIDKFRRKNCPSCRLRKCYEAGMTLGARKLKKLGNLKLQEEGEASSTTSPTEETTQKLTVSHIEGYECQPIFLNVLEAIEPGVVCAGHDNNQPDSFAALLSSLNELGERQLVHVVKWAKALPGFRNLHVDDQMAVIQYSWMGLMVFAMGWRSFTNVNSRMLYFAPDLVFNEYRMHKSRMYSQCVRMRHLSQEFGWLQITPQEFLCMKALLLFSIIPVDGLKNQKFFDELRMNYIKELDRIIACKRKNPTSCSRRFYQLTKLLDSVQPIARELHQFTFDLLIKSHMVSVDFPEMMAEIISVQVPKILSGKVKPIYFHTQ
PPARg DRIP2 FP = PPAR gamma Selectivity Assay For Inhibitors of the Interaction of Thyroid Hormone Receptor and Steroid Receptor Coregulator 2; PPARg LBD / Texas Red DRIP-2 peptide, fluorescence polarization, 3 h; shares compounds with TrxR1 inh-1; 25 tested, under 10 active; Potency, µM; calls by dose curve
VDR SRC2 FP = Vitamin D Receptor Selectivity Assay for Inhibitors of the Interaction of Thyroid Hormone Receptor and Steroid Receptor Coregulator 2. shares compounds with TrxR1 inh-1. VDR LBD/SRC2-3 peptide, fluorescence polarization, 3 h. 25 tested, under 10 active. Potency, µM; calls by dose curve
GR counterassay = qHTS Assay for Inhibitors of Mammalian Selenoprotein Thioredoxin Reductase 1 (TrxR1): Counterassay in Glutathione Reductase (GR); shares compounds with TrxR1 inh-1; purified GR, DTNB reduction absorbance 405 nm kinetic; activity change, negative = inhibition, % at 57.1 µM; 55 tested, under 10 active; AID 652020, 2013
TrxR1 inh-2 = qHTS Assay for Inhibitors of Mammalian Selenoprotein Thioredoxin Reductase 1 (TrxR1): Hit Validation in Primary Screen; Potency, µM, usual class: inhibitors; 55 compounds, 50% hits; AID 652023, 2013; shares compounds with TrxR1 inh-1; recombinant TrxR1, NADPH fluorescence consumption, selenite substrate
TrxR1 insulin = qHTS Assay for Inhibitors of Mammalian Selenoprotein Thioredoxin Reductase 1 (TrxR1): Insulin MOA Assay; Potency, µM; shares compounds with TrxR1 inh-1; AID 652037, 2013; TrxR1 Trx-coupled insulin reduction, NADPH absorbance 340 nm; 55 compounds, 20% hits;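 active means compounds with a measured potency under 100 micromolar; inconclusive means filed, but no rule given; inactive means potency at or above that, or unmeasurable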
TrxR1 inh-3 = qHTS Assay for Inhibitors of Mammalian Selenoprotein Thioredoxin Reductase 1 (TrxR1): DTNB Assay. shares compounds with TrxR1 inh-1. purified TrxR1, DTNB reduction, A412. Potency, µM. 55 compounds, 90% hits;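 active means a half-inhibiting concentration could be measured and was below 100 µM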
A number is an active result. A selection: hits, their analogues and other compounds. The true share with any hit is near 1.1%. Unless noted, the call rests on the fitted dose curve; in most records, active means well fitted curve in the direction sought with a large enough effect; inconclusive means small, poorly fitted or top-dose-only effect, or another doubt; inactive means no such curve, though single readings can be large; an effect the other way counts as inactive or inconclusive.

O=[N+]([O-])c1ccc(Cl)c(S(=O)(=O)Nc2cccc(S(=O)(=O)NC3=NCCC3)c2)c1 was read as TrxR1 inh-1 2.51µM, PINK1 expr mod inactive, TrxR1 substrate inactive, GR counterassay inactive, TrxR1 inh-2 0.597, TrxR1 insulin inactive and TrxR1 inh-3 0.051µM.
For O=C(O)CN1C(=O)C2C3CC(C2C1=O)C1C(c2ccccc2)c2sc(=O)[nH]c2SC31 (stereo not drawn) the results were TrxR1 inh-1 inactive, PINK1 expr mod inactive, GALK inhibitor inactive, TrxR1 substrate inactive and miR-21 reporter inactive.
O=C(c1ccccc1)[C@@H]1[C@@H]2C(=O)N(c3ccc(F)cc3)C(=O)[C@@H]2C2CCCN21 (stereo partly drawn) was read as TrxR1 inh-1 50.1µM, PINK1 expr mod inactive, GALK inhibitor inactive, TrxR1 substrate inactive, miR-21 reporter inactive, GR counterassay inactive, TrxR1 inh-2 inconclusive, TrxR1 insulin inactive and TrxR1 inh-3 7.44µM.
Cc1ccccc1C(=O)N1CCc2c(cnc(C)c2CNC(=O)CN2CCCCC2)C1 was read as PINK1 expr mod inactive.
`Cc1ccccc1NC(=S)NC(=O)CCc1ccccc1` gave TrxR1 inh-1 12.6µM, PINK1 expr mod inactive, GALK inhibitor inactive, TrxR1 substrate inactive, miR-21 reporter inactive, GR counterassay inactive, TrxR1 inh-2 2.99, TrxR1 insulin inactive and TrxR1 inh-3 36.1µM.
For CCC(=O)Nc1cccc(NC(=S)NC(=O)c2cccc(C)c2)c1 the results were TrxR1 inh-1 11.2µM, PINK1 expr mod inactive, GALK inhibitor inactive, TrxR1 substrate inactive, miR-21 reporter inactive, GR counterassay inactive, TrxR1 inh-2 5.97, TrxR1 insulin inactive and TrxR1 inh-3 1.34µM.
For O=C(NC(=S)Nc1ccc(F)c(Cl)c1)C1CC1 the results were TrxR1 inh-1 inconclusive, PINK1 expr mod inactive, GALK inhibitor inactive, TrxR1 substrate inactive and miR-21 reporter inactive.
For COCCn1c(=O)c(CCc2ccccc2)nc2cnc(OCc3ccccc3)nc21 the results were PINK1 expr mod inactive.
`CCCn1c(N)c(C(c2ccc(OC)cc2)N2CCN(c3ccccc3)CC2)c(=O)[nH]c1=O` (stereo not drawn) gave TrxR1 inh-1 10µM, PINK1 expr mod inactive, GALK inhibitor inactive, TrxR1 substrate inactive, miR-21 reporter inactive, GR counterassay inactive, TrxR1 inh-2 inconclusive, TrxR1 insulin inactive and TrxR1 inh-3 0.173µM.
For CCN1CCc2c(sc(NC(=O)Cc3ccccc3)c2C(N)=O)C1 the results were TrxR1 inh-1 inactive, PINK1 expr mod inactive, TrxR1 substrate inactive and miR-21 reporter inactive.
Screening O=C(COC(=O)c1cc([N+](=O)[O-])ccc1Cl)NC1C2CC3CC(C2)CC1C3 (stereo not drawn) returned TRb SRC2 Alpha inactive, HepG2 tox inactive, AR SRC2 FP inactive, PPARg DRIP2 FP inactive and VDR SRC2 FP inactive.
`Cc1nc(-c2ccc(Cl)cc2)sc1CCNC(=O)c1ccco1` gave TrxR1 inh-1 inactive, PINK1 expr mod inactive, TrxR1 substrate inactive and miR-21 reporter inactive.
`O=C(COC(=O)c1cc([N+](=O)[O-])ccc1F)NC1C2CC3CC(C2)CC1C3` (stereo not drawn) gave TRb SRC2 Alpha inactive, HepG2 tox inactive, AR SRC2 FP inactive, PPARg DRIP2 FP inactive and VDR SRC2 FP inactive.
`CC(C)OC(=O)c1cn(-c2ccccc2)nc1-c1ccco1` gave TrxR1 inh-1 5.01µM, PINK1 expr mod inactive, GALK inhibitor inactive, TrxR1 substrate inactive, miR-21 reporter inactive, GR counterassay inactive, TrxR1 inh-2 inconclusive, TrxR1 insulin inactive and TrxR1 inh-3 2.48µM.
Screening C[S+](=O)([O-])c1ccc(C(=O)OCC(=O)NC2C3CC4CC(C3)CC2C4)cc1 (stereo not drawn) returned TRb SRC2 Alpha inactive, HepG2 tox inactive, AR SRC2 FP inactive, PPARg DRIP2 FP inactive and VDR SRC2 FP inactive.
CCN(C(=O)c1ccc(C(=O)N(CC)c2ccccc2C)cc1)c1ccccc1C was read as TrxR1 inh-1 inactive, PINK1 expr mod inactive, TrxR1 substrate inactive and miR-21 reporter inactive.
